Here are results for 38 targets from the supplement of paper PMC10849652.

Targets with a hit are over-represented here; the source holds about 7,900 in all. About 0.6% of all pairs of compound and target were hits. A number with no mark means an inactive call.

Chain of UniProt Q16629 (Q16629 whole entry, looked up): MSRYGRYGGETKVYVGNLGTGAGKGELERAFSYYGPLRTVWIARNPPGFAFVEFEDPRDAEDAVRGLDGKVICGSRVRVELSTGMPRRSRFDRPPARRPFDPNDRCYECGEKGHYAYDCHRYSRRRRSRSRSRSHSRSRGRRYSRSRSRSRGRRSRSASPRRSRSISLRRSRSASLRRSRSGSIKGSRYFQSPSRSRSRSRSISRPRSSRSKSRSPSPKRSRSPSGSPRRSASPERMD
Chain of UniProt Q15208 (Q15208 whole entry, looked up): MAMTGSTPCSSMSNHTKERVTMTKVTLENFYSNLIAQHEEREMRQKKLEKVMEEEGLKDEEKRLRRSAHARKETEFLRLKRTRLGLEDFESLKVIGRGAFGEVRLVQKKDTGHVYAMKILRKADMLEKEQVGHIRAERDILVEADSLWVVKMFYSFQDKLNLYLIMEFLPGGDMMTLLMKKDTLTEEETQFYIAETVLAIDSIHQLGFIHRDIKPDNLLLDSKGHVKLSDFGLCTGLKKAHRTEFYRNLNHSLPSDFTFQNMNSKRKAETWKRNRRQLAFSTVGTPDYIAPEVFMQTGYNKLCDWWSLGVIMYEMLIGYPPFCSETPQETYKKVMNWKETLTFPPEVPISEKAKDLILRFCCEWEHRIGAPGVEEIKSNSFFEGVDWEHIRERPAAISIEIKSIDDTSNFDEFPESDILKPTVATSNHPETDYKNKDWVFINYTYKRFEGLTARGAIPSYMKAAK
Chain of UniProt Q86UE8 (Q86UE8 whole entry, looked up): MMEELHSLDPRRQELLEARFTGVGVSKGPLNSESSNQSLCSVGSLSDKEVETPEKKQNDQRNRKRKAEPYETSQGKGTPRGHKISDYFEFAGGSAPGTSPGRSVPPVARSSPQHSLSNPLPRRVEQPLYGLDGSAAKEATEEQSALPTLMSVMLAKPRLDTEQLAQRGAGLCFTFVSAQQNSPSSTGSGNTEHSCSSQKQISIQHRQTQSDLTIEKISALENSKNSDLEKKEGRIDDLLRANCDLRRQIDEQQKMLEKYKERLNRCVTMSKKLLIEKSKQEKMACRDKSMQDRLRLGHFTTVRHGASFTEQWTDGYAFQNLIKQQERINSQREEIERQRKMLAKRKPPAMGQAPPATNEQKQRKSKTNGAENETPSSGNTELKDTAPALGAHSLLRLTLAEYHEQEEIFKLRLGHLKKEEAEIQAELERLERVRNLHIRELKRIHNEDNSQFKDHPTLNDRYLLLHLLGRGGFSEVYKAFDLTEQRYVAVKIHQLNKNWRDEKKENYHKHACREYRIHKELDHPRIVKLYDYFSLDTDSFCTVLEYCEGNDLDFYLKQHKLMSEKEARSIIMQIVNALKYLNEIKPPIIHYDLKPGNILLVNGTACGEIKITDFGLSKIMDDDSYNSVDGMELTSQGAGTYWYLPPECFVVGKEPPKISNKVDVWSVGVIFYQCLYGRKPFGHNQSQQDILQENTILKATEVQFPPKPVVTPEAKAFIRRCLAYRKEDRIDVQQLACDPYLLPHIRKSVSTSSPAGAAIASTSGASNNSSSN
Chain of UniProt P63165 (P63165 whole entry, looked up): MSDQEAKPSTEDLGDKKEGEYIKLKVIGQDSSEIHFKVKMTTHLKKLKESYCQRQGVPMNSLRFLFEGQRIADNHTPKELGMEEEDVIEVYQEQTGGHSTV
Chain of UniProt Q15796 (Q15796 whole entry, looked up): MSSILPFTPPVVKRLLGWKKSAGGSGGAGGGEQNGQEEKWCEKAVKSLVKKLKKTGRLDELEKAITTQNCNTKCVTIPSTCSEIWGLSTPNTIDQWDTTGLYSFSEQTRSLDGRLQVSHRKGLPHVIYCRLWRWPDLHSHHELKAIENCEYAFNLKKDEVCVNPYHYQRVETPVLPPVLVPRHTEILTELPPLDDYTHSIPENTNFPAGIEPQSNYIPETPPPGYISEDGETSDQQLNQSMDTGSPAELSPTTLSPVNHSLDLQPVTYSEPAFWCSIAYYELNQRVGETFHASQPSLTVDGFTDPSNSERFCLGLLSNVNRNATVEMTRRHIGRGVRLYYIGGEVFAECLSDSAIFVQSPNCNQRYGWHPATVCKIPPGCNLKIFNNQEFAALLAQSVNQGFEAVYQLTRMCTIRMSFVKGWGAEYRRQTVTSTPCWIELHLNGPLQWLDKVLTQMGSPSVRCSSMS
Chain of UniProt Q8IWZ8 (Q8IWZ8 whole entry, looked up): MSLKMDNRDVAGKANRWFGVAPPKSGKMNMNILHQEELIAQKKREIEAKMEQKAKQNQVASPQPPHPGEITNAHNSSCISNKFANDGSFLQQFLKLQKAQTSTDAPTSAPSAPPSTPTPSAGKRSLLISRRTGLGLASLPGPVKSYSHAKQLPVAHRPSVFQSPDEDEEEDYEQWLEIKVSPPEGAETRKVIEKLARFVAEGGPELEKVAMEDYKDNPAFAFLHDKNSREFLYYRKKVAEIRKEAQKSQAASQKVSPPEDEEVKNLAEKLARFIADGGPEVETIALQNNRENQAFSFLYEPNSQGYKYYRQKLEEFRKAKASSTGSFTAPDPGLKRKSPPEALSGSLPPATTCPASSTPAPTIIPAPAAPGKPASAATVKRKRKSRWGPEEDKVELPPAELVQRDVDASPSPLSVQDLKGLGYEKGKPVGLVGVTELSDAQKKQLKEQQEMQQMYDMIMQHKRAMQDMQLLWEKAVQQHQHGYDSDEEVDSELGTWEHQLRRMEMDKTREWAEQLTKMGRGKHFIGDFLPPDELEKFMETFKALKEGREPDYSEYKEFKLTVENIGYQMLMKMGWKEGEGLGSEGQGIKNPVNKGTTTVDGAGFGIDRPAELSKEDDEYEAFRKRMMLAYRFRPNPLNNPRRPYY
Chain of UniProt Q92609 (Q92609 whole entry, looked up): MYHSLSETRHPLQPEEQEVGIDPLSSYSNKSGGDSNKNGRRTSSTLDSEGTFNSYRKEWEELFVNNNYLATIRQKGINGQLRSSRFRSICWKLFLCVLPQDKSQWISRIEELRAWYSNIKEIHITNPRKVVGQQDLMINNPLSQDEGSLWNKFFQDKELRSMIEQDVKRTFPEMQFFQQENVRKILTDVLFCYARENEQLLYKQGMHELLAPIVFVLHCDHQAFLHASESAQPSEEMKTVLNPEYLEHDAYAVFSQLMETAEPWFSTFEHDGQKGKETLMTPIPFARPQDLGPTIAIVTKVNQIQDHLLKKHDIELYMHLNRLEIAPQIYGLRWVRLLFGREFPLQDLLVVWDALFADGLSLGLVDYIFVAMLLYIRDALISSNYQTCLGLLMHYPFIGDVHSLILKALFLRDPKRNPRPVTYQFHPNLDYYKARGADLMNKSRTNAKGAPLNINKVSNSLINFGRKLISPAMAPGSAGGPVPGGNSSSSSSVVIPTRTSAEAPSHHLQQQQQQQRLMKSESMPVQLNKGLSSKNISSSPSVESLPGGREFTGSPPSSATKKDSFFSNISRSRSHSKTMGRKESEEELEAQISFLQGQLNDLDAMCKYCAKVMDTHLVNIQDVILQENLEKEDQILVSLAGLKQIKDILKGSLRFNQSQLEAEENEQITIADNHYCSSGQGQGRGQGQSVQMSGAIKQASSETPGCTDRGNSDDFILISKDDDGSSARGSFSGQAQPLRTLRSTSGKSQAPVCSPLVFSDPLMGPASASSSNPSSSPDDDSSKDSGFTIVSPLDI
Chain of UniProt Q96BW9 (Q96BW9 whole entry, looked up): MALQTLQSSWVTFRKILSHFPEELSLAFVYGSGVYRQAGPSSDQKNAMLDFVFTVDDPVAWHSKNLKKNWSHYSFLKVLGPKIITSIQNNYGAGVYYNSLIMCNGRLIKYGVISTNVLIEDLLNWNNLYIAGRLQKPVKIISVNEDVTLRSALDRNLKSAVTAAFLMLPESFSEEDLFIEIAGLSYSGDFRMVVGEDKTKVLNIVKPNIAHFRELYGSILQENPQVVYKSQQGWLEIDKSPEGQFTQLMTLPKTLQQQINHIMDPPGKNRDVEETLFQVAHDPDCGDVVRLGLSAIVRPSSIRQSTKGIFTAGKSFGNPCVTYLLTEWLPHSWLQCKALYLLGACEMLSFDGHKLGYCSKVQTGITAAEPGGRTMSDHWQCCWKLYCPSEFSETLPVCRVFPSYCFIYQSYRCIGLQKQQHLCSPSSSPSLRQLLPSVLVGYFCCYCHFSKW
Chain of UniProt P02786 (P02786 whole entry, looked up): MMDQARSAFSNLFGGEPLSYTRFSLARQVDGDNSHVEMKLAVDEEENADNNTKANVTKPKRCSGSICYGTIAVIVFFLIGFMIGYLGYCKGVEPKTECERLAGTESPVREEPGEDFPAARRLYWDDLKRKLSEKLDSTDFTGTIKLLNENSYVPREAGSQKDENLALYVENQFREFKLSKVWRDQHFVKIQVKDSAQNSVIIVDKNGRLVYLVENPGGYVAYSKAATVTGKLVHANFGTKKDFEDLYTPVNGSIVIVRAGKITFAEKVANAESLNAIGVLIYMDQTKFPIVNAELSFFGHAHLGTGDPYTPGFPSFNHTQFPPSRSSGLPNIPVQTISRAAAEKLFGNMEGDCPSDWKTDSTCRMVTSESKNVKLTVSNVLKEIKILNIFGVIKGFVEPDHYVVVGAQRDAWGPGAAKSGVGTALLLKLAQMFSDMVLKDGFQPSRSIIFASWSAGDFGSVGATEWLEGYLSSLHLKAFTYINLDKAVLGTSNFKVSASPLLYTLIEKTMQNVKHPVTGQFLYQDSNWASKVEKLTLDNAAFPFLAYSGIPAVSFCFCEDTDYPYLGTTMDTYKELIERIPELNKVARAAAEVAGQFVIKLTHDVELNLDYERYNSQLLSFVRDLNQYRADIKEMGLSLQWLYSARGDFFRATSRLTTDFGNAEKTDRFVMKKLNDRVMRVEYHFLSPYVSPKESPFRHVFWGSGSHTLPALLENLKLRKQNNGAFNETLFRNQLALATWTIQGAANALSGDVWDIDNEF
Chain of UniProt P84103 (P84103 whole entry, looked up): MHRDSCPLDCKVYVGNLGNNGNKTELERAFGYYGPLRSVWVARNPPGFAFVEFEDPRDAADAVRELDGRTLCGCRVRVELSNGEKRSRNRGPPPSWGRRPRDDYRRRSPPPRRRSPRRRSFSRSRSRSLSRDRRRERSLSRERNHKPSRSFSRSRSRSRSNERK

Compound in the first experiment: CON(C)C(=O)N1N=C(c2cc(F)ccc2F)S[C@@]1(CCCN)c1ccccc1 [filanesib]
Put plainly: log2 fold change, soluble protein after heating vs DMSO (PISA); higher = thermal stabilisation; K562 cells, 10 uM, 30 min; active = over 0.2 and 3.5 SD of the protein, either way, in both replicates (recomputed). Put shortly:
(§1)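 Values are thermal stability changes relative to control samples and are taken from duplicates. They are stated as log2 fold changes. Before quantification by TMTpro 16plex LC-MS/MS with equalised channel sums, K562 cells at 2×10^6 cells/mL were treated with 10 μM compound for 30 min, heated in aliquots for 3 min across 48°C-58°C, pooled, extracted in PBS with 0.5% NP-40 at 4°C, and centrifuged at 21,000xg for 90 min to give the soluble supernatant.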
On to SNRNP27 (UniProt Q8WVK2), for which the log2 fold change is 0.03.

As to SRP68 (UniProt Q9UHB9), the log2 fold change is 0.066.

For SP3 (UniProt Q02447), the log2 fold change is -0.008.

As for TLK2 isoform 2 (UniProt Q86UE8), the log2 fold change is 0.038.

In the case of STAT6 (UniProt P42226), the log2 fold change is 0.091.

On to SLC38A9 (UniProt Q8NBW4), for which the log2 fold change is 0.064.

For the target STAM2 (UniProt O75886), the log2 fold change was 0.059.

For the target SLC30A7 (UniProt Q8NEW0), the log2 fold change was -0.086.

In the case of STARD7 (UniProt Q9NQZ5), the log2 fold change was -0.094.

Consider SUMO1 (UniProt P63165), for which the log2 fold change was 0.102.

In the case of STAT5A (UniProt P42229), the log2 fold change was 0.018.

On to SRPRA (UniProt P08240), for which the log2 fold change was -0.022.

Turning to TBC1D15 isoform 3 (UniProt Q8TC07), the log2 fold change is 0.

Turning to TFRC (UniProt P02786), the log2 fold change was -0.013.

As to SRSF7 (UniProt Q16629), the log2 fold change is 0.422.

Take TAMM41 isoform 3 (UniProt Q96BW9): the log2 fold change is -0.09.

Turning to STK38 (UniProt Q15208), the log2 fold change was -0.024.

For the target SLC6A6 (UniProt P31641), the log2 fold change was -0.013.

On to TBC1D23 (UniProt Q9NUY8), for which the log2 fold change is -0.184.

Consider SMAD9 (UniProt O15198), for which the log2 fold change was 0.009.

SRSF3 (UniProt P84103): the log2 fold change is 0.193.

In the case of TBCD (UniProt Q9BTW9), the log2 fold change is -0.063.

For TECR (UniProt Q9NZ01), the log2 fold change is -0.169.

For the target STK39 (UniProt Q9UEW8), the log2 fold change is -0.033.

As to TAF9 (UniProt Q16594), the log2 fold change is 0.109.

SUPT16H (UniProt Q9Y5B9): the log2 fold change is -0.026.

Turning to SRFBP1 (UniProt Q8NEF9), the log2 fold change was 0.193.

SLC9A6 isoform 2 (UniProt Q92581): the log2 fold change was -0.051.

SNX11 (UniProt Q9Y5W9): the log2 fold change was -0.128.

For the target SREK1 isoform 2 (UniProt Q8WXA9), the log2 fold change is -0.1.

For the target SMAD2 (UniProt Q15796), the log2 fold change is 0.091.

As for TBC1D5 isoform 2 (UniProt Q92609), the log2 fold change was -0.01.

Consider SLC25A36 (UniProt Q96CQ1), for which the log2 fold change was -0.069.

With SLC7A6 (UniProt Q92536), the log2 fold change is 0.009.

On to SUGP1 (UniProt Q8IWZ8), for which the log2 fold change was -0.01.

Regarding TAOK1 (UniProt Q7L7X3), the log2 fold change was 0.054.

Consider STXBP5 (UniProt Q5T5C0), for which the log2 fold change is -0.039.

Consider SURF1 (UniProt Q15526), for which the log2 fold change is -0.032.

Compound in the next experiment: CO[C@H]1C[C@@H]2CC[C@@H](C)[C@@](O)(O2)C(=O)C(=O)N2CCCC[C@H]2C(=O)O[C@H]([C@H](C)C[C@@H]2CC[C@H](n3cnnn3)[C@H](OC)C2)CC(=O)[C@H](C)/C=C(\C)[C@@H](O)[C@@H](OC)C(=O)[C@H](C)C[C@H](C)/C=C/C=C/C=C/1C [zotarolimus]
The experiment is described as above. An outline of the steps: as §1
Consider SNRNP27 (UniProt Q8WVK2), for which the log2 fold change was -0.156.

Regarding SRP68 (UniProt Q9UHB9), the log2 fold change is 0.043.

For the target SP3 (UniProt Q02447), the log2 fold change was -0.024.

For the target TLK2 isoform 2 (UniProt Q86UE8), the log2 fold change is 0.032.

Regarding STAT6 (UniProt P42226), the log2 fold change is 0.055.

For the target SLC38A9 (UniProt Q8NBW4), the log2 fold change is -0.012.

In the case of STAM2 (UniProt O75886), the log2 fold change was -0.018.

For the target SLC30A7 (UniProt Q8NEW0), the log2 fold change was -0.025.

As for STARD7 (UniProt Q9NQZ5), the log2 fold change is 0.006.

With SUMO1 (UniProt P63165), the log2 fold change is -0.183.

Regarding STAT5A (UniProt P42229), the log2 fold change was 0.094.

With SRPRA (UniProt P08240), the log2 fold change was -0.005.

For TBC1D15 isoform 3 (UniProt Q8TC07), the log2 fold change was 0.039.

As for TFRC (UniProt P02786), the log2 fold change is -0.041.

In the case of SRSF7 (UniProt Q16629), the log2 fold change is -0.015.

TAMM41 isoform 3 (UniProt Q96BW9): the log2 fold change is -0.009.

Regarding STK38 (UniProt Q15208), the log2 fold change was 0.036.

Take SLC6A6 (UniProt P31641): the log2 fold change is -0.017.

For the target TBC1D23 (UniProt Q9NUY8), the log2 fold change is -0.002.

Consider SMAD9 (UniProt O15198), for which the log2 fold change was -0.033.

With SRSF3 (UniProt P84103), the log2 fold change is -0.054.

As for TBCD (UniProt Q9BTW9), the log2 fold change is 0.049.

As for TECR (UniProt Q9NZ01), the log2 fold change is -0.041.

As for STK39 (UniProt Q9UEW8), the log2 fold change was 0.062.

As for TAF9 (UniProt Q16594), the log2 fold change was -0.018.

Turning to SUPT16H (UniProt Q9Y5B9), the log2 fold change was 0.104.

Turning to SRFBP1 (UniProt Q8NEF9), the log2 fold change is -0.021.

Turning to SLC9A6 isoform 2 (UniProt Q92581), the log2 fold change is -0.062.

SNX11 (UniProt Q9Y5W9): the log2 fold change was 0.043.

In the case of SREK1 isoform 2 (UniProt Q8WXA9), the log2 fold change is 0.053.

For SMAD2 (UniProt Q15796), the log2 fold change was 0.043.

As for TBC1D5 isoform 2 (UniProt Q92609), the log2 fold change was 0.048.

Consider SLC25A36 (UniProt Q96CQ1), for which the log2 fold change is 0.013.

For the target SLC7A6 (UniProt Q92536), the log2 fold change is -0.001.

For SUGP1 (UniProt Q8IWZ8), the log2 fold change is 0.

Turning to TAOK1 (UniProt Q7L7X3), the log2 fold change is -0.032.

Take STXBP5 (UniProt Q5T5C0): the log2 fold change was 0.

For the target SURF1 (UniProt Q15526), the log2 fold change is -0.008.
